According to PubChem BioAssay (Tox21):
Unmarked numbers belong to inactive results. A call without a number means that no potency is given here. Calls of active or inactive are those of the source. Calls come from the whole dose curve.
Potency is the fitted concentration of half-maximal effect.

The compounds below were run against Muscarinic acetylcholine receptor M1 (Homo sapiens) (UniProt P11229) (assay: Cholinergic receptor muscarinic 1 (CHRM1) small molecule agonists, cell-based qHTS assay (AID 1963589; note: nearly all actives have a fitted effect of over 35% in size)). Settings: CHRM1-CHO cells, agonist mode, calcium flux fluorescence; series mostly up to 76.8 µM.
Chain of Muscarinic acetylcholine receptor M1 (Homo sapiens) (P11229 whole entry, looked up): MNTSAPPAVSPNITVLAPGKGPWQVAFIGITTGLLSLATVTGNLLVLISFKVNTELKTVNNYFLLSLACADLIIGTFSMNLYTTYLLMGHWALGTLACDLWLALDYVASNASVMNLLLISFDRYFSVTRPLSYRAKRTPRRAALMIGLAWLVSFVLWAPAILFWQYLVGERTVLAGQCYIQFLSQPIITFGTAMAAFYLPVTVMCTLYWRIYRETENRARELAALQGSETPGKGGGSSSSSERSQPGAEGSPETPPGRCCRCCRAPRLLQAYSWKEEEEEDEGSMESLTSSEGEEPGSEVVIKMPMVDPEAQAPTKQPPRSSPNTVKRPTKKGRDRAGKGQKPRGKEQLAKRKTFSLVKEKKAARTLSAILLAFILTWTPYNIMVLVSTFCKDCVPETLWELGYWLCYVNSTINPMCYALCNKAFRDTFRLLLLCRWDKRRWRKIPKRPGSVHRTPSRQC
Text: National Center for Advancing Translational Sciences [NCATS]
Division of Preclinical Innovation [DPI]
U.S. Environmental Protection Agency [EPA]
National Institutes of Environmental Health Sciences [NIEHS]
National Toxicology Program [NTP]
U.S. Food and Drug Administration [FDA]
The CHRM1 is a muscarinic receptor. This receptor plays a crucial role in learning and memory processes and has long been identified as a promising therapeutic target for the improvement of cognitive decline in Alzheimer's disease (AD). The CHRM1-CHO cell line stably expressing human muscarinic acetylcholine receptor M1 (CHRM1) can be used for screening agonists and antagonists of interactions between CHRM1 and its ligands. The CHRM1-CHO Calcium Flux Assay is a homogeneous fluorescence-based assay for detecting the intracellular calcium level using FDSS kinetic plate reader system.
CHRM1-CHO cells were dispensed at 1000 cells/3uL/well in 1536-well black-clear bottom plates using a Multidrop Dispenser. After the assay plates were incubated at a 37 C/5% CO2 incubator for 18 h, 3 uL of Dye Loading Buffer was transferred to the assay plate by a Flying Reagent Dispenser. The assay plates were incubated at 37 C for 1h. For agonist mode, 23 nL of compounds dissolved in DMSO, positive controls or DMSO only was transferred to the assay plate by a pin tool. […] Each test compound was measured at 15 concentrations in three independent runs.
In the case of `O=C1NCCN1`, the Potency is reported as “inactive”. `CC(C)C(O)(c1ccc(OC(F)(F)F)cc1)c1cncnc1` (stereo not given) was tested, and the Potency was “inactive”. In the case of `CCCCCCCC1CCC(=O)O1` (stereo not given), the Potency is reported as “inactive”. `CCN(CC)c1ccc2c(c1)Oc1cc(N(CC)CC)ccc1C21OC(=O)c2ccccc21` was tested, and the Potency was 23.9 µM (active). In the case of `CC/C=C\CC/C=C/CO`, the Potency is reported as “inactive”. Compound `O=C(O)O` has an activation of -0.0976% [at 6.97 µM]. For `CCNC(=O)/C=C/c1cccc(Br)c1`, the Potency was “inactive”. `COc1cc2c(cc1OC)[C@@H]1CC(=O)[C@@H](CC(C)C)CN1CC2` was tested, and the Potency was “inactive”. For `CCN(CC)CCOc1ccc2c(c1)C(=O)c1cc(OCCN(CC)CC)ccc1-2`, the Potency was “inactive”. In the case of `CCCCC(CC)COC(=O)c1ccccc1` (stereo not given), the Potency is reported as “inactive”. With `O=C(O)c1ccccc1Nc1cc(Cl)ccc1C(=O)O` the activation was 0.0185% [at 15.8 µM]. In the case of `CC(C)(c1ccccc1)c1ccccc1`, the Potency is reported as “inactive”. In the case of `O=C(O)COc1nn(Cc2ccccc2)c2ccccc12`, the Potency is reported as “inactive”. In the case of `Nc1ccc2ccccc2c1S(=O)(=O)O`, the Potency is reported as “inactive”. With `N=C(N)N` the Potency was “inactive”. In the case of `CC(C)(C)Cl`, the Potency is reported as “inactive”. `O=C(O)[C@H](O)c1ccccc1` was tested, and the Potency was “inactive”. For `O=S(=O)(c1ccc(OCc2ccccc2)cc1)c1ccccc1O`, the Potency was “inactive”. For `CC(C)(C)c1cc(CCC(=O)OCC(COC(=O)CCc2cc(C(C)(C)C)c(O)c(C(C)(C)C)c2)(COC(=O)CCc2cc(C(C)(C)C)c(O)c(C(C)(C)C)c2)COC(=O)CCc2cc(C(C)(C)C)c(O)c(C(C)(C)C)c2)cc(C(C)(C)C)c1O`, the Potency was “inactive”. With `CC1(C)C(=O)NC(=O)N1CO` the Potency was “inactive”. In the case of `CCCN(CCc1cccs1)[C@H]1CCc2c(O)cccc2C1`, the Potency is reported as “inactive”. `c1ccc(-c2nc[nH]c2-c2ccccc2)cc1` was tested, and the Potency was “inactive”. In the case of `O=CC=C(c1ccccc1)c1ccccc1`, the Potency is reported as “inactive”. `CN(C)[C@@H](CCOc1cccc2ccccc12)c1ccccc1` was tested, and the Potency was “inactive”. In the case of `CC(=O)Nc1ccccc1O`, the Potency is reported as “inactive”. For `Cc1ccccc1`, the Potency was “inactive”. For `OCC(O)CO`, the Potency was “inactive”. In the case of `CCC(C)OC(C)CC` (stereo not given), the Potency is reported as “inactive”. For `CC(=O)Nc1ccc(S(=O)(=O)Cl)cc1`, the Potency was “inactive”. For `CN1[C@@H]2CC(OC(=O)[C@H](CO)c3ccccc3)C[C@H]1[C@@H]1O[C@@H]12` (stereo not given in full), the Potency was “inactive”. For `COc1cc(C(C)=O)ccc1OCCCN1CCC(c2noc3cc(F)ccc23)CC1`, the Potency was “inactive”. `CC(C)(C)C(=O)c1ccccc1` was tested, and the Potency was “inactive”. For `CCOC(=O)CC(=O)c1ccccc1`, the Potency was “inactive”. In the case of `CCN(CCC#N)c1ccccc1`, the Potency is reported as “inactive”. `C[C@]12CC[C@@H]3c4ccc(O)cc4CC[C@H]3[C@@H]1CC[C@@H]2OC(=O)CCC1CCCC1` was tested, and the Potency was “inactive”. For `CC(Cc1ccccc1)(NC(=O)CN)c1ccccc1` (stereo not given), the Potency was “inactive”. For `Nc1c[n+](N2CCOCC2)no1`, the Potency was “inactive”. For `CC(=O)c1ccc[nH]1`, the Potency was “inactive”. For `CCCCCOC(=O)Nc1nc(=O)n([C@@H]2O[C@H](C)[C@@H](O)[C@H]2O)cc1F`, the Potency was “inactive”. `COC(=O)CCCCCCCC(=O)OC` was tested, and the Potency was “inactive”.
